# Measured values from the supplement of paper PMC4466140.
# Molecular target: SpBzz1-D2
# Test: SPOT peptide array binding signal intensity (averaged, normalized) (arbitrary units (background-subtracted, floor 0; scale differs between SH3 domains)); higher = stronger binding of the SH3 domain to the peptide
# Method in brief: (§1)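 Binding signal is given in arbitrary units that differ between domains and is the normalized, background-subtracted spot intensity averaged across replicates. Each GST-SH3 fusion from one of four yeast species was made in E. coli BL21(DE3), purified on glutathione Sepharose and incubated at 10 μg/ml overnight at 4°C on cellulose-bound synthetic 15-mer peptides in which cysteines were replaced by serines. Detection used anti-GST antibody, an HRP anti-mouse secondary and luminol, followed by imaging and Genespotter quantification.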
row,Binder,SPOT peptide array binding signal intensity
1,VPKEPAPAPPPEPDM,0.25
2,QLMKNLPKIPLLNDI,10.8

# Molecular target: SpCyk3
# Test: as above
# Method in brief: as §1
row,Binder,SPOT peptide array binding signal intensity
1,VPKEPAPAPPPEPDM,≤ 0
2,QLMKNLPKIPLLNDI,4

# Molecular target: SpHof1
# Test: as above
# Method in brief: as §1
row,Binder,SPOT peptide array binding signal intensity
1,VPKEPAPAPPPEPDM,≤ 0
2,QLMKNLPKIPLLNDI,369

# Molecular target: SpHof1-2
# Test: as above
# Method in brief: as §1
row,Binder,SPOT peptide array binding signal intensity
1,VPKEPAPAPPPEPDM,6.38
2,QLMKNLPKIPLLNDI,1050

# Molecular target: SpHof1-3
# Test: as above
# Method in brief: as §1
row,Binder,SPOT peptide array binding signal intensity
1,VPKEPAPAPPPEPDM,20.2
2,QLMKNLPKIPLLNDI,970

# Molecular target: SpHse1
# Test: as above
# Method in brief: as §1
row,Binder,SPOT peptide array binding signal intensity
1,VPKEPAPAPPPEPDM,1.5
2,QLMKNLPKIPLLNDI,206

# Molecular target: SpLsb1
# Test: as above
# Method in brief: as §1
row,Binder,SPOT peptide array binding signal intensity
1,VPKEPAPAPPPEPDM,≤ 0
2,QLMKNLPKIPLLNDI,1

# Molecular target: SpLsb4
# Test: as above
# Method in brief: as §1
row,Binder,SPOT peptide array binding signal intensity
1,VPKEPAPAPPPEPDM,≤ 0
2,QLMKNLPKIPLLNDI,628

# Molecular target: SpMyo1
# Test: as above
# Method in brief: as §1
row,Binder,SPOT peptide array binding signal intensity
1,VPKEPAPAPPPEPDM,670
2,QLMKNLPKIPLLNDI,106

# Molecular target: SpNbp2
# Test: as above
# Method in brief: as §1
row,Binder,SPOT peptide array binding signal intensity
1,VPKEPAPAPPPEPDM,21
2,QLMKNLPKIPLLNDI,88

# Molecular target: SpPex13
# Test: as above
# Method in brief: as §1
row,Binder,SPOT peptide array binding signal intensity
1,VPKEPAPAPPPEPDM,≤ 0
2,QLMKNLPKIPLLNDI,146

# Molecular target: SpRvs167
# Test: as above
# Method in brief: as §1
row,Binder,SPOT peptide array binding signal intensity
1,VPKEPAPAPPPEPDM,≤ 0
2,QLMKNLPKIPLLNDI,22.8

# Molecular target: SpSla1-D1-D2
# Test: as above
# Method in brief: as §1
row,Binder,SPOT peptide array binding signal intensity
1,VPKEPAPAPPPEPDM,8
2,QLMKNLPKIPLLNDI,20.5

# Molecular target: SpSla1-D3
# Test: as above
# Method in brief: as §1
row,Binder,SPOT peptide array binding signal intensity
1,VPKEPAPAPPPEPDM,8.5
2,QLMKNLPKIPLLNDI,251

# Molecular target: AgAbp1
# Test: as above
# Method in brief: as §1
row,Binder,SPOT peptide array binding signal intensity
1,QLMKNLPKIPLLNDI,≤ 0

# Molecular target: AgBbc1
# Test: as above
# Method in brief: as §1
row,Binder,SPOT peptide array binding signal intensity
1,QLMKNLPKIPLLNDI,5.5

# Molecular target: AgBem1-D1
# Test: as above
# Method in brief: as §1
row,Binder,SPOT peptide array binding signal intensity
1,QLMKNLPKIPLLNDI,301

# Molecular target: AgBzz1-D1
# Test: as above
# Method in brief: as §1
row,Binder,SPOT peptide array binding signal intensity
1,QLMKNLPKIPLLNDI,20

# Molecular target: AgBzz1-D2
# Test: as above
# Method in brief: as §1
row,Binder,SPOT peptide array binding signal intensity
1,QLMKNLPKIPLLNDI,36.5

# Molecular target: AgCyk3
# Test: as above
# Method in brief: as §1
row,Binder,SPOT peptide array binding signal intensity
1,QLMKNLPKIPLLNDI,≤ 0

# Molecular target: AgFus1
# Test: as above
# Method in brief: as §1
row,Binder,SPOT peptide array binding signal intensity
1,QLMKNLPKIPLLNDI,336

# Molecular target: AgHof1
# Test: as above
# Method in brief: as §1
row,Binder,SPOT peptide array binding signal intensity
1,QLMKNLPKIPLLNDI,113

# Molecular target: AgHse1
# Test: as above
# Method in brief: as §1
row,Binder,SPOT peptide array binding signal intensity
1,QLMKNLPKIPLLNDI,229

# Molecular target: AgLsb1
# Test: as above
# Method in brief: as §1
row,Binder,SPOT peptide array binding signal intensity
1,QLMKNLPKIPLLNDI,1.75

# Molecular target: AgLsb4
# Test: as above
# Method in brief: as §1
row,Binder,SPOT peptide array binding signal intensity
1,QLMKNLPKIPLLNDI,16.5

# Molecular target: AgMyo5
# Test: as above
# Method in brief: as §1
row,Binder,SPOT peptide array binding signal intensity
1,QLMKNLPKIPLLNDI,2.75

# Molecular target: AgNbp2
# Test: as above
# Method in brief: as §1
row,Binder,SPOT peptide array binding signal intensity
1,QLMKNLPKIPLLNDI,120

# Molecular target: AgRvs167
# Test: as above
# Method in brief: as §1
row,Binder,SPOT peptide array binding signal intensity
1,QLMKNLPKIPLLNDI,1.67

# Molecular target: AgSho1
# Test: as above
# Method in brief: as §1
row,Binder,SPOT peptide array binding signal intensity
1,QLMKNLPKIPLLNDI,3070

# Molecular target: AgSla1-D1-D2
# Test: as above
# Method in brief: as §1
row,Binder,SPOT peptide array binding signal intensity
1,QLMKNLPKIPLLNDI,≤ 0

# Molecular target: AgSla1-D3
# Test: as above
# Method in brief: as §1
row,Binder,SPOT peptide array binding signal intensity
1,QLMKNLPKIPLLNDI,2.75

# Molecular target: CaAbp1-D1
# Test: as above
# Method in brief: as §1
row,Binder,SPOT peptide array binding signal intensity
1,QLMKNLPKIPLLNDI,9.5

# Molecular target: CaAbp1-D2
# Test: as above
# Method in brief: as §1
row,Binder,SPOT peptide array binding signal intensity
1,QLMKNLPKIPLLNDI,46

# Molecular target: CaBbc1
# Test: as above
# Method in brief: as §1
row,Binder,SPOT peptide array binding signal intensity
1,QLMKNLPKIPLLNDI,14.5

# Molecular target: CaBem1-D1
# Test: as above
# Method in brief: as §1
row,Binder,SPOT peptide array binding signal intensity
1,QLMKNLPKIPLLNDI,187

# Molecular target: CaBzz1-D1
# Test: as above
# Method in brief: as §1
row,Binder,SPOT peptide array binding signal intensity
1,QLMKNLPKIPLLNDI,222

# Molecular target: CaBzz1-D2
# Test: as above
# Method in brief: as §1
row,Binder,SPOT peptide array binding signal intensity
1,QLMKNLPKIPLLNDI,121

# Molecular target: CaCyk3
# Test: as above
# Method in brief: as §1
row,Binder,SPOT peptide array binding signal intensity
1,QLMKNLPKIPLLNDI,4

# Molecular target: CaFus1
# Test: as above
# Method in brief: as §1
row,Binder,SPOT peptide array binding signal intensity
1,QLMKNLPKIPLLNDI,670

# Molecular target: CaHof1
# Test: as above
# Method in brief: as §1
row,Binder,SPOT peptide array binding signal intensity
1,QLMKNLPKIPLLNDI,2.75

# Molecular target: CaHse1
# Test: as above
# Method in brief: as §1
row,Binder,SPOT peptide array binding signal intensity
1,QLMKNLPKIPLLNDI,168

# Molecular target: CaLsb1
# Test: as above
# Method in brief: as §1
row,Binder,SPOT peptide array binding signal intensity
1,QLMKNLPKIPLLNDI,2.5

# Molecular target: CaLsb4
# Test: as above
# Method in brief: as §1
row,Binder,SPOT peptide array binding signal intensity
1,QLMKNLPKIPLLNDI,590

# Molecular target: CaMyo5
# Test: as above
# Method in brief: as §1
row,Binder,SPOT peptide array binding signal intensity
1,QLMKNLPKIPLLNDI,83.8

# Molecular target: CaNbp2
# Test: as above
# Method in brief: as §1
row,Binder,SPOT peptide array binding signal intensity
1,QLMKNLPKIPLLNDI,355

# Molecular target: CaRvs167
# Test: as above
# Method in brief: as §1
row,Binder,SPOT peptide array binding signal intensity
1,QLMKNLPKIPLLNDI,19.5

# Molecular target: CaRvs167-3
# Test: as above
# Method in brief: as §1
row,Binder,SPOT peptide array binding signal intensity
1,QLMKNLPKIPLLNDI,≤ 0

# Molecular target: CaSho1
# Test: as above
# Method in brief: as §1
row,Binder,SPOT peptide array binding signal intensity
1,QLMKNLPKIPLLNDI,1860

# Molecular target: CaSla1-D1-D2
# Test: as above
# Method in brief: as §1
row,Binder,SPOT peptide array binding signal intensity
1,QLMKNLPKIPLLNDI,384

# Molecular target: CaSla1-D3
# Test: as above
# Method in brief: as §1
row,Binder,SPOT peptide array binding signal intensity
1,QLMKNLPKIPLLNDI,205

# Molecular target: ScAbp1
# Test: as above
# Method in brief: as §1
row,Binder,SPOT peptide array binding signal intensity
1,QLMKNLPKIPLLNDI,≤ 0

# Molecular target: ScBbc1
# Test: as above
# Method in brief: as §1
row,Binder,SPOT peptide array binding signal intensity
1,QLMKNLPKIPLLNDI,3

# Molecular target: ScBem1-D1
# Test: as above
# Method in brief: as §1
row,Binder,SPOT peptide array binding signal intensity
1,QLMKNLPKIPLLNDI,3

# Molecular target: ScBzz1-D1
# Test: as above
# Method in brief: as §1
row,Binder,SPOT peptide array binding signal intensity
1,QLMKNLPKIPLLNDI,15.5

# Molecular target: ScBzz1-D2
# Test: as above
# Method in brief: as §1
row,Binder,SPOT peptide array binding signal intensity
1,QLMKNLPKIPLLNDI,39.5

# Molecular target: ScCyk3
# Test: as above
# Method in brief: as §1
row,Binder,SPOT peptide array binding signal intensity
1,QLMKNLPKIPLLNDI,5

# Molecular target: ScFus1
# Test: as above
# Method in brief: as §1
row,Binder,SPOT peptide array binding signal intensity
1,QLMKNLPKIPLLNDI,526

# Molecular target: ScHof1
# Test: as above
# Method in brief: as §1
row,Binder,SPOT peptide array binding signal intensity
1,QLMKNLPKIPLLNDI,11.2

# Molecular target: ScHse1
# Test: as above
# Method in brief: as §1
row,Binder,SPOT peptide array binding signal intensity
1,QLMKNLPKIPLLNDI,267

# Molecular target: ScLsb1
# Test: as above
# Method in brief: as §1
row,Binder,SPOT peptide array binding signal intensity
1,QLMKNLPKIPLLNDI,5.75

# Molecular target: ScLsb2
# Test: as above
# Method in brief: as §1
row,Binder,SPOT peptide array binding signal intensity
1,QLMKNLPKIPLLNDI,2

# Molecular target: ScLsb3
# Test: as above
# Method in brief: as §1
row,Binder,SPOT peptide array binding signal intensity
1,QLMKNLPKIPLLNDI,292

# Molecular target: ScLsb4
# Test: as above
# Method in brief: as §1
row,Binder,SPOT peptide array binding signal intensity
1,QLMKNLPKIPLLNDI,67.5

# Molecular target: ScMyo3
# Test: as above
# Method in brief: as §1
row,Binder,SPOT peptide array binding signal intensity
1,QLMKNLPKIPLLNDI,25

# Molecular target: ScMyo5
# Test: as above
# Method in brief: as §1
row,Binder,SPOT peptide array binding signal intensity
1,QLMKNLPKIPLLNDI,2.25

# Molecular target: ScNbp2
# Test: as above
# Method in brief: as §1
row,Binder,SPOT peptide array binding signal intensity
1,QLMKNLPKIPLLNDI,217

# Molecular target: ScPex13
# Test: as above
# Method in brief: as §1
row,Binder,SPOT peptide array binding signal intensity
1,QLMKNLPKIPLLNDI,580

# Molecular target: ScRvs167
# Test: as above
# Method in brief: as §1
row,Binder,SPOT peptide array binding signal intensity
1,QLMKNLPKIPLLNDI,5

# Molecular target: ScSho1
# Test: as above
# Method in brief: as §1
row,Binder,SPOT peptide array binding signal intensity
1,QLMKNLPKIPLLNDI,1950

# Molecular target: ScSla1-D1-D2
# Test: as above
# Method in brief: as §1
row,Binder,SPOT peptide array binding signal intensity
1,QLMKNLPKIPLLNDI,319

# Molecular target: ScSla1-D3
# Test: as above
# Method in brief: as §1
row,Binder,SPOT peptide array binding signal intensity
1,QLMKNLPKIPLLNDI,538

# Molecular target: SpAbp1-D1
# Test: as above
# Method in brief: as §1
row,Binder,SPOT peptide array binding signal intensity
1,QLMKNLPKIPLLNDI,2.5

# Molecular target: SpBbc1
# Test: as above
# Method in brief: as §1
row,Binder,SPOT peptide array binding signal intensity
1,QLMKNLPKIPLLNDI,≤ 0

# Molecular target: SpBzz1-D1
# Test: as above
# Method in brief: as §1
row,Binder,SPOT peptide array binding signal intensity
1,QLMKNLPKIPLLNDI,250
